Assay results: paper PMC7862700, “An all-to-all approach to the identification of sequence-specific readers for epigenetic DNA modifications on cytosine”

Columns and labels:
Assay in all cases: DAPPL (digital affinity profiling via proximity ligation, sequencing); 10 mM Tris-HCl pH 7.5, 50 mM NaCl, 1 mM DTT, 4% glycerol, room temperature, 30 min; GST-TFs on glutathione beads, 16-mer random dsDNA library, 0.1% formaldehyde crosslink after washing; high values mean tight binding
[1] = target: T1, FLI1 (Homo sapiens, UniProt Q01543 1-452); conditions: protein: recombinant; tags: N-terminal GST; dsDNA, one strand shown
T1 sequence: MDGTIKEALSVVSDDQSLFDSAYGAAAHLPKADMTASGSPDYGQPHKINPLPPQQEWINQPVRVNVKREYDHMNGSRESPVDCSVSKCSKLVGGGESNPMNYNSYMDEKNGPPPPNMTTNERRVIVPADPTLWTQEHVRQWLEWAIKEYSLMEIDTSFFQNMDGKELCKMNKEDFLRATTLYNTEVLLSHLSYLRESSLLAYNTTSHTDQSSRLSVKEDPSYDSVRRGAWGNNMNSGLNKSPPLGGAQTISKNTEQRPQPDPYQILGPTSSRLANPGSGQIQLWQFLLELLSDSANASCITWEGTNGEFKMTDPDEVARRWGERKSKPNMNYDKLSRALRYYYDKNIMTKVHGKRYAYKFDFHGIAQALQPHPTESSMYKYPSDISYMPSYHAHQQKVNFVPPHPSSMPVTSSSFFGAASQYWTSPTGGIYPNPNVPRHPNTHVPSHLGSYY
How it was run: (§1)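 Pools of DNA-barcoded human transcription factors, expressed in yeast as GST fusions on glutathione beads and combined with a tag-only sample, were incubated with 200 nmole of a 16-mer random double-stranded DNA library. Incubation took 30 min at room temperature in Tris/NaCl/DTT/glycerol buffer and was followed by washing, 0.1% formaldehyde crosslinking, proximity ligation (BsaI/T4 ligase, 1 h, 37 °C), PCR amplification and sequencing on an Illumina NextSeq500. Binding signal is the ratio of a hexamer's read frequency for a factor to its frequency for the tag-only sample.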

[2] = target: T2, ELK1 (Homo sapiens, UniProt P19419 1-428); conditions: protein: recombinant; tags: N-terminal GST; dsDNA, one strand shown
T2 sequence: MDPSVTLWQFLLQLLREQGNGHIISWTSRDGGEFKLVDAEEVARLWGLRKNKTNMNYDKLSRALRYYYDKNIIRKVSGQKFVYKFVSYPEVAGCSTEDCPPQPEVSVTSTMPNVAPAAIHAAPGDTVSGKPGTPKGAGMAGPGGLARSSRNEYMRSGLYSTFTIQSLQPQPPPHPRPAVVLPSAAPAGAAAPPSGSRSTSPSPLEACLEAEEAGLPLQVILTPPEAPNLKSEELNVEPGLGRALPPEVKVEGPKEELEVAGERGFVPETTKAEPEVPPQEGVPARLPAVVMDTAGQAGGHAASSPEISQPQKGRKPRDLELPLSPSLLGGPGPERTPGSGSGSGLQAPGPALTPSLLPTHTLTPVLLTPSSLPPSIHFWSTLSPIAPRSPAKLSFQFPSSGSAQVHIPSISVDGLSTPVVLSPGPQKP
How it was run: as §1

[3] = target: T3, GABPA (Homo sapiens, UniProt Q06546 1-454); conditions: protein: recombinant; tags: N-terminal GST; dsDNA, one strand shown
T3 sequence: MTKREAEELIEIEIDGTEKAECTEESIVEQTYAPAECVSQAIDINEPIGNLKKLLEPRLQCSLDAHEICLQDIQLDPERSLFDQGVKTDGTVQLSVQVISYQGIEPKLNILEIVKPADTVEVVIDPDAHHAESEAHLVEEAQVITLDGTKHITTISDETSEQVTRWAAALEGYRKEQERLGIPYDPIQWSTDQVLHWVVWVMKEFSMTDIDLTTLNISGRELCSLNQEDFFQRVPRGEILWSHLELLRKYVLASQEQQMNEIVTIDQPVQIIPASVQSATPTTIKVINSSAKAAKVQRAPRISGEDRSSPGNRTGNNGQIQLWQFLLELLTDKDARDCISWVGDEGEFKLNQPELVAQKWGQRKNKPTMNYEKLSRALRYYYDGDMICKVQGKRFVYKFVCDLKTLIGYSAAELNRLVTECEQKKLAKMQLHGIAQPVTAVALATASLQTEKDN
How it was run: as §1

[4] = target: T4, ERG (Homo sapiens, UniProt P11308 1-479); conditions: protein: recombinant; tags: N-terminal GST; dsDNA, one strand shown
T4 sequence: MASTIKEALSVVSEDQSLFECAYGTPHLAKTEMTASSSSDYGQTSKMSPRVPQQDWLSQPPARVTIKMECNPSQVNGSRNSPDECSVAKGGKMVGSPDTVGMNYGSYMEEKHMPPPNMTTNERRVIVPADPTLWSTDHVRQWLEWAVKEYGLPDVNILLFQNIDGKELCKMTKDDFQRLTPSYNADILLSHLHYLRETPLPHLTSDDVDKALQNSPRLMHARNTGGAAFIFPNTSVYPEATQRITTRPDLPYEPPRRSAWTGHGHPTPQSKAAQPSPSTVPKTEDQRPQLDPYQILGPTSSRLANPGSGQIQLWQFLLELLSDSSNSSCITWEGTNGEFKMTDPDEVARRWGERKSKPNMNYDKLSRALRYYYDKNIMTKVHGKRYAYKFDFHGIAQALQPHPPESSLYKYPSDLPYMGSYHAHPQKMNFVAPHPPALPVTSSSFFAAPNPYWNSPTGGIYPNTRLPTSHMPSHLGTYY
How it was run: as §1

[5] = target: ELF1 (Homo sapiens, UniProt P32519 1-619); conditions: protein: recombinant; tags: N-terminal GST; dsDNA, one strand shown
ELF1, sequence (P32519 whole entry): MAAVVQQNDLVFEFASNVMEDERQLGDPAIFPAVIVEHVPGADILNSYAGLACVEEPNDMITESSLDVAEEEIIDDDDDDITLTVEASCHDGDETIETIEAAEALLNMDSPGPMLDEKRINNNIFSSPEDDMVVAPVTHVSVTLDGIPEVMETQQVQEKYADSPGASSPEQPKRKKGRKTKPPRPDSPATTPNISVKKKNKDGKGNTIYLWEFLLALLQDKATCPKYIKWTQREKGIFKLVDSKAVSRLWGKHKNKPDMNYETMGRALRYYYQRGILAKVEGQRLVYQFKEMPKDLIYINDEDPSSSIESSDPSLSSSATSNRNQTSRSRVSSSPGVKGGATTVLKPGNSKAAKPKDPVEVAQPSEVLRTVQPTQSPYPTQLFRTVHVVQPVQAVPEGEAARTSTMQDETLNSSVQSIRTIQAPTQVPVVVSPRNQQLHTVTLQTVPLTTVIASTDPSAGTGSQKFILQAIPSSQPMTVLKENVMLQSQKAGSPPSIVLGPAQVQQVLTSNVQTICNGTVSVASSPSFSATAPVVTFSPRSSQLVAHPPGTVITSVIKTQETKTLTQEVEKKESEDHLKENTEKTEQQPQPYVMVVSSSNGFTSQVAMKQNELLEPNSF
How it was run: as §1

[6] = target: T5, EHF (Homo sapiens, UniProt Q9NZC4 1-300); conditions: protein: recombinant; tags: N-terminal GST; dsDNA, one strand shown
T5 sequence: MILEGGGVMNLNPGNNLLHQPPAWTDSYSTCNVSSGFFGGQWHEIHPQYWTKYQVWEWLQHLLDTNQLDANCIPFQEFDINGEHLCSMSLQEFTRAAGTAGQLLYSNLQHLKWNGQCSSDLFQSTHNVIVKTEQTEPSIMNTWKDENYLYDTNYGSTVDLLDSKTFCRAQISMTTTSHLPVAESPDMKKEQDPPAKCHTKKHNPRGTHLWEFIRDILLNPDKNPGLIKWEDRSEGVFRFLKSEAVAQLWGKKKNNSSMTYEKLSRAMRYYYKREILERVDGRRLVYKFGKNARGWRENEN
How it was run: as §1

[7] = target: SPI1 (Homo sapiens, UniProt P17947 1-270); conditions: protein: recombinant; tags: N-terminal GST; dsDNA, one strand shown
How it was run: as §1

[8] = target: SPIB (Homo sapiens, UniProt Q01892 1-262); conditions: protein: recombinant; tags: N-terminal GST; dsDNA, one strand shown
SPIB, sequence (Q01892 whole entry): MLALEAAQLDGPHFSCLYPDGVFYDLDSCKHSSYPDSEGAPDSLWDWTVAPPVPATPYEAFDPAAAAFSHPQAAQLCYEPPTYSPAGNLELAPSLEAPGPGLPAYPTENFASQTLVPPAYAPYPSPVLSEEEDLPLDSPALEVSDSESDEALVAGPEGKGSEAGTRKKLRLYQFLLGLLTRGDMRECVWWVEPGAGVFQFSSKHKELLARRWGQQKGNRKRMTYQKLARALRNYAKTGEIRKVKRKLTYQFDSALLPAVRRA
How it was run: as §1

[9] = target: T6, ELK3 (Homo sapiens, UniProt P41970 1-407); conditions: protein: recombinant; tags: N-terminal GST; dsDNA, one strand shown
T6 sequence: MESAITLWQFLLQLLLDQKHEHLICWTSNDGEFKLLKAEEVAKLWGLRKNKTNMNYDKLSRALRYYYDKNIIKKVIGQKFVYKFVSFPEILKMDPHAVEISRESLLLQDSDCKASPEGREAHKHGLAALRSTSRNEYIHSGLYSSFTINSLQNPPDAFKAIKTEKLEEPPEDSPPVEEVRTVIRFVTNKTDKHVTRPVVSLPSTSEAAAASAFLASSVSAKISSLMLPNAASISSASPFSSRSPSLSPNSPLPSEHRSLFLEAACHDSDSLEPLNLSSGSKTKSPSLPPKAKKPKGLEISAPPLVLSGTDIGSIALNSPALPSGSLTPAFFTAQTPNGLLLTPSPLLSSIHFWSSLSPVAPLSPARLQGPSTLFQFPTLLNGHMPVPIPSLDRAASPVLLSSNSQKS
How it was run: as §1

[10] = target: T7, FEV (Homo sapiens, UniProt Q99581 1-238); conditions: protein: recombinant; tags: N-terminal GST; dsDNA, one strand shown
T7 sequence: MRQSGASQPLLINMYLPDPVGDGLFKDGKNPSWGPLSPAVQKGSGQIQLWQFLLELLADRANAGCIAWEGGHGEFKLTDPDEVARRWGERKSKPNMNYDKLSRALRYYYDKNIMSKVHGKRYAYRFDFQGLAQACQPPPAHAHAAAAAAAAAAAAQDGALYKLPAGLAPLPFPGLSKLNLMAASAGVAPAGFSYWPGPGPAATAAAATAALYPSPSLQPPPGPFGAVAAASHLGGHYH
How it was run: as §1

[11] = target: ETV5 (Homo sapiens, UniProt P41161 1-510); conditions: protein: recombinant; tags: N-terminal GST; dsDNA, one strand shown
ETV5, sequence (P41161 whole entry): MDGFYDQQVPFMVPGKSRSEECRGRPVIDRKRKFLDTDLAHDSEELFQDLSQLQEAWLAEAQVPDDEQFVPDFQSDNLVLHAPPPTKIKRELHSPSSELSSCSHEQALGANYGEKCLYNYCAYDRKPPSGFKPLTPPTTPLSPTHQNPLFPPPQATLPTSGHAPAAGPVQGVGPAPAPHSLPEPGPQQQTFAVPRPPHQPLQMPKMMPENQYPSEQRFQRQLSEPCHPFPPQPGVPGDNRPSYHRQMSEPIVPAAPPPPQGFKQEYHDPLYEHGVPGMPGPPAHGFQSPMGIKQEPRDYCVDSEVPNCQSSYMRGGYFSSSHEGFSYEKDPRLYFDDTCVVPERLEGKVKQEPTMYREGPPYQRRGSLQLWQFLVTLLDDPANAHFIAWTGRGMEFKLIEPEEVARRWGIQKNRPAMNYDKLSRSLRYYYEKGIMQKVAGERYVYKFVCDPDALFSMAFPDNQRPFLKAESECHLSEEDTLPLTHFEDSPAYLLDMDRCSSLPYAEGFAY
How it was run: as §1

[12] = target: HSF1 (Homo sapiens, UniProt Q00613 1-529); conditions: protein: recombinant; tags: N-terminal GST; chain copies: 3; dsDNA, one strand shown
HSF1, sequence (Q00613 whole entry): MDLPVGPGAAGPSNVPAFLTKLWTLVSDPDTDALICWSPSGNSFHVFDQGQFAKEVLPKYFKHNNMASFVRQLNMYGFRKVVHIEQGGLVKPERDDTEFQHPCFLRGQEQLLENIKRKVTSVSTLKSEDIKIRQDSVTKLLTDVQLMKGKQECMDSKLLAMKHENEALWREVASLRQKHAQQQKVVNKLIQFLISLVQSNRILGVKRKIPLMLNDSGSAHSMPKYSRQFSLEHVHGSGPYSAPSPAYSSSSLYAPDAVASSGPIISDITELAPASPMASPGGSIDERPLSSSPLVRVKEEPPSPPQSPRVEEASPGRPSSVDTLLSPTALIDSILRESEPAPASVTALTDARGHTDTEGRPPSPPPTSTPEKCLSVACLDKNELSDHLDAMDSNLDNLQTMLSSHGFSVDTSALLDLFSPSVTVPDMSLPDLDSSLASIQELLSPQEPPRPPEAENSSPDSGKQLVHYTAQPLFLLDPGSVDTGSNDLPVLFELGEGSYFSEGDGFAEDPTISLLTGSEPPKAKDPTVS
How it was run: as §1

[13] = target: T8, SPIC (Homo sapiens, UniProt Q8N5J4 1-248); conditions: protein: recombinant; tags: N-terminal GST; dsDNA, one strand shown
T8 sequence: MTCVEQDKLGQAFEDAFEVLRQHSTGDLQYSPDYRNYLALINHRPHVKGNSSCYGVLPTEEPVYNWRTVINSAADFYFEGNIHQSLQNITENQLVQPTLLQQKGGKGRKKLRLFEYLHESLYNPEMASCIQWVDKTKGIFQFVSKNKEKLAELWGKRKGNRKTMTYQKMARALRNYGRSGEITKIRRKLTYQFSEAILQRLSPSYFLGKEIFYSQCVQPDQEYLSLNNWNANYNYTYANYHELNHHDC
How it was run: as §1

[14] = target: ELF4 (Homo sapiens, UniProt Q99607 1-663); conditions: protein: recombinant; tags: N-terminal GST; dsDNA, one strand shown
ELF4, sequence (Q99607 whole entry): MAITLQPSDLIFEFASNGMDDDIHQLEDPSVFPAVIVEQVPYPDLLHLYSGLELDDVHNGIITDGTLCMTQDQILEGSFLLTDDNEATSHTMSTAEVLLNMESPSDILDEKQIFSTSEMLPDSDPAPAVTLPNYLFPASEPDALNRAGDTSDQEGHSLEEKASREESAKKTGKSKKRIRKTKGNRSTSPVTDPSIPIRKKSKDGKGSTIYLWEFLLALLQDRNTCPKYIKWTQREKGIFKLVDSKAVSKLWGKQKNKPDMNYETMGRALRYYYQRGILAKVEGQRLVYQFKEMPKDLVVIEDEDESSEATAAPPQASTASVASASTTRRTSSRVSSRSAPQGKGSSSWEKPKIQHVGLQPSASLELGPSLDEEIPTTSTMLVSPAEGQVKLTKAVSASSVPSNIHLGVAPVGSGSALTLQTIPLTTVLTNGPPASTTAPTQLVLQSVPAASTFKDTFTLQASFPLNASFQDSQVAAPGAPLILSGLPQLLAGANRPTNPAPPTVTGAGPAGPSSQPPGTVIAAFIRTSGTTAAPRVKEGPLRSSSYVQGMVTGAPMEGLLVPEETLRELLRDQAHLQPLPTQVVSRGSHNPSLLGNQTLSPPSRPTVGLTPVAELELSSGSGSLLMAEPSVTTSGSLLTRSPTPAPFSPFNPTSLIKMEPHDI
How it was run: as §1

[15] = target: T9, ELK4 (Homo sapiens, UniProt P28324-2 1-405); conditions: protein: recombinant; tags: N-terminal GST; dsDNA, one strand shown
T9 sequence: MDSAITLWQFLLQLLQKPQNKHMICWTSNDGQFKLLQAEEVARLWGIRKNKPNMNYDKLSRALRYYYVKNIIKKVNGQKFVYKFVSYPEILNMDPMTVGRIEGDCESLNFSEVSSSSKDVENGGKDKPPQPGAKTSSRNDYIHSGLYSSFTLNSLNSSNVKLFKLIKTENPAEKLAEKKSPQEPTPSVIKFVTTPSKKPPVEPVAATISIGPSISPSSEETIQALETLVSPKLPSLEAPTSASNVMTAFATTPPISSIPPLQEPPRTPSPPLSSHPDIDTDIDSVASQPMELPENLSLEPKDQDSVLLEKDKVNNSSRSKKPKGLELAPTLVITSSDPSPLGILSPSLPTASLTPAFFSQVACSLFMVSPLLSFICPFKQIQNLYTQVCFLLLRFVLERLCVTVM
How it was run: as §1

[16] = target: T10, ETV2 (Homo sapiens, UniProt O00321 1-342); conditions: protein: recombinant; tags: N-terminal GST; dsDNA, one strand shown
T10 sequence: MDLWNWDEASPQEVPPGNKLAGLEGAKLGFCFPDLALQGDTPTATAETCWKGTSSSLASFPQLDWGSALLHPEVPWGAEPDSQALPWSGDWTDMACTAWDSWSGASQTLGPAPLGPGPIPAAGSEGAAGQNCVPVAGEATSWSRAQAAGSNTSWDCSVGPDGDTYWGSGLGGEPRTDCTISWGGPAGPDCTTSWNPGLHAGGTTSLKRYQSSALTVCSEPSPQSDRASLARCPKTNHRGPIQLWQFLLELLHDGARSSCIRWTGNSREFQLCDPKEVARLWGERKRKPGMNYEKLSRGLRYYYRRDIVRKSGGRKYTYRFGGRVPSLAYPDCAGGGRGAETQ
How it was run: as §1

[17] = target: T11, ELF3 (Homo sapiens, UniProt P78545 1-371); conditions: protein: recombinant; tags: N-terminal GST; dsDNA, one strand shown
T11 sequence: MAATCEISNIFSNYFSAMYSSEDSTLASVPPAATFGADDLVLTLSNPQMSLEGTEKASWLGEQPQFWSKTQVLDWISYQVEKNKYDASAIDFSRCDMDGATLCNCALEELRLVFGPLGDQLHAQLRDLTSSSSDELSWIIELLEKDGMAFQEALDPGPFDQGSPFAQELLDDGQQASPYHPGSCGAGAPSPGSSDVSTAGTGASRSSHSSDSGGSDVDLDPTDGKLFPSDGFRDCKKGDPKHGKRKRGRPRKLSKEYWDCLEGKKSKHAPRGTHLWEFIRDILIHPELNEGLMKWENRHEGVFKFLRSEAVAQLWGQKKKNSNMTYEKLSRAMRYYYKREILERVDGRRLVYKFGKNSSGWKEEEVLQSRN
How it was run: as §1

[18] = target: CRX (Homo sapiens, UniProt O43186 1-299); conditions: protein: recombinant; tags: N-terminal GST; dsDNA, one strand shown
CRX, sequence (O43186 whole entry): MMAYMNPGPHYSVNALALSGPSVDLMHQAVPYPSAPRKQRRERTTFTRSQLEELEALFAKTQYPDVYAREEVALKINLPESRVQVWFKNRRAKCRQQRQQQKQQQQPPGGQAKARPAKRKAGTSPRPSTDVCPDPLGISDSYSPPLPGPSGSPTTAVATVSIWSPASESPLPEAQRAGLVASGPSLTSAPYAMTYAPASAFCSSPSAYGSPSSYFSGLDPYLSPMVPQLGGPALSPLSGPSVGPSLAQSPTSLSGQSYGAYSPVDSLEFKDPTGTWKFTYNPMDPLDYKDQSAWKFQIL
How it was run: as §1

[19] = target: ETV1 (Homo sapiens, UniProt P50549 1-477); conditions: protein: recombinant; tags: N-terminal GST; dsDNA, one strand shown
ETV1, sequence (P50549 whole entry): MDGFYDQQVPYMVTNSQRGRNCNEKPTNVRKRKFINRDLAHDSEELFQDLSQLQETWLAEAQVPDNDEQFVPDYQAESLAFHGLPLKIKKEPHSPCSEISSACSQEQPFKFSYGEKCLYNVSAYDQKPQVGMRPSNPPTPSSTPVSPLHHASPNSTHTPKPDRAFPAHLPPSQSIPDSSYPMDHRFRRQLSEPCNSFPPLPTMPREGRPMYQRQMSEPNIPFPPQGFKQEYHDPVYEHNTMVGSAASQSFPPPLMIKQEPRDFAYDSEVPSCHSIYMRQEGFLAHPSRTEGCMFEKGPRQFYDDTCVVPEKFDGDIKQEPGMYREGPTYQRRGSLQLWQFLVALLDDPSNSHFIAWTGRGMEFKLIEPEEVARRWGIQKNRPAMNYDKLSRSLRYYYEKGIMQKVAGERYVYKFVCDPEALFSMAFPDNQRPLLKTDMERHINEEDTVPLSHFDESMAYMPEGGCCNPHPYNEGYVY
How it was run: as §1

Sequence: CTCACT
- binding signal [1]: 1.61 fold enrichment (6-mer frequency, TF over GST control)
- binding signal [2]: 1.76 fold enrichment (6-mer frequency, TF over GST control)
- binding signal [3]: 1.59 fold enrichment (6-mer frequency, TF over GST control)
- binding signal [4]: 1.57 fold enrichment (6-mer frequency, TF over GST control)
- binding signal [5]: 1.49 fold enrichment (6-mer frequency, TF over GST control)
- binding signal [6]: 1.56 fold enrichment (6-mer frequency, TF over GST control)
- binding signal [7]: 1.68 fold enrichment (6-mer frequency, TF over GST control)
- binding signal [8]: 1.66 fold enrichment (6-mer frequency, TF over GST control)
- binding signal [9]: 1.5 fold enrichment (6-mer frequency, TF over GST control)
- binding signal [10]: 1.63 fold enrichment (6-mer frequency, TF over GST control)
- binding signal [11]: 1.4 fold enrichment (6-mer frequency, TF over GST control)
- binding signal [12]: 1.36 fold enrichment (6-mer frequency, TF over GST control)
- binding signal [13]: 1.57 fold enrichment (6-mer frequency, TF over GST control)
- binding signal [14]: 1.53 fold enrichment (6-mer frequency, TF over GST control)
- binding signal [15]: 1.38 fold enrichment (6-mer frequency, TF over GST control)
- binding signal [16]: 1.51 fold enrichment (6-mer frequency, TF over GST control)
- binding signal [17]: 1.63 fold enrichment (6-mer frequency, TF over GST control)
- binding signal [18]: 1.27 fold enrichment (6-mer frequency, TF over GST control)
- binding signal [19]: 1.49 fold enrichment (6-mer frequency, TF over GST control)
